MBNL1-CUG inh: qHTS Assay for Inhibitors of MBNL1-poly(CUG) RNA binding | actives 0.036% (n = 280,000) | AID 2675, 2010 | TR-FRET MBNL1-His/biotin-(CUG)12 binding, 665/545 ratio | Potency, µM (top dose mostly 57.5 µM), inactives show at the highest dose activity change, negative = inhibition, hits mostly inhibitors; active means well fitted inhibition curve with a large enough effect in the signal ratio, with a control signal flat, not every such curve was filed as active; inconclusive means small, poorly fitted or top-dose-only effect, or effect the other way, or a change in a side signal; inactive means no such curve, though single readings can be large or run the other way; the % refers to the signal ratio; further: potency means the concentration at half of the fitted maximal effect; on the % scale 0 is the no-effect control and ±100 the full control effect
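TR-FRET between His-tagged MBNL1 and biotin-(CUG)12 RNA, detected with Tb anti-His antibody (0.055 ng/ul) and streptavidin-XL665 (5 nM), 60 min at room temperature. Compounds titrated 92 nM to 58 uM; 665/545 nm ratio normalized to buffer and complex controls.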
hERG WT inh: qHTS for Inhibitors of KCHN2 3.1: Wildtype qHTS | AID 720551, 2013 | actives 0.37% (n = 340,000) | activity change, % at 1.84 µM | Voltage-gated inwardly rectifying potassium channel KCNH2 (Homo sapiens), Q12809 | U2OS, BacMam KCNH2, thallium flux FluxOr; stronger effect = lower value;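 active means maximum activity change below -70%; inconclusive means maximum activity change between -70% and -50%; inactive means maximum activity change above -50%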; further: on the % scale 0 is the no-effect control and ±100 the full control effect
Target sequence (Q12809 whole entry, looked up): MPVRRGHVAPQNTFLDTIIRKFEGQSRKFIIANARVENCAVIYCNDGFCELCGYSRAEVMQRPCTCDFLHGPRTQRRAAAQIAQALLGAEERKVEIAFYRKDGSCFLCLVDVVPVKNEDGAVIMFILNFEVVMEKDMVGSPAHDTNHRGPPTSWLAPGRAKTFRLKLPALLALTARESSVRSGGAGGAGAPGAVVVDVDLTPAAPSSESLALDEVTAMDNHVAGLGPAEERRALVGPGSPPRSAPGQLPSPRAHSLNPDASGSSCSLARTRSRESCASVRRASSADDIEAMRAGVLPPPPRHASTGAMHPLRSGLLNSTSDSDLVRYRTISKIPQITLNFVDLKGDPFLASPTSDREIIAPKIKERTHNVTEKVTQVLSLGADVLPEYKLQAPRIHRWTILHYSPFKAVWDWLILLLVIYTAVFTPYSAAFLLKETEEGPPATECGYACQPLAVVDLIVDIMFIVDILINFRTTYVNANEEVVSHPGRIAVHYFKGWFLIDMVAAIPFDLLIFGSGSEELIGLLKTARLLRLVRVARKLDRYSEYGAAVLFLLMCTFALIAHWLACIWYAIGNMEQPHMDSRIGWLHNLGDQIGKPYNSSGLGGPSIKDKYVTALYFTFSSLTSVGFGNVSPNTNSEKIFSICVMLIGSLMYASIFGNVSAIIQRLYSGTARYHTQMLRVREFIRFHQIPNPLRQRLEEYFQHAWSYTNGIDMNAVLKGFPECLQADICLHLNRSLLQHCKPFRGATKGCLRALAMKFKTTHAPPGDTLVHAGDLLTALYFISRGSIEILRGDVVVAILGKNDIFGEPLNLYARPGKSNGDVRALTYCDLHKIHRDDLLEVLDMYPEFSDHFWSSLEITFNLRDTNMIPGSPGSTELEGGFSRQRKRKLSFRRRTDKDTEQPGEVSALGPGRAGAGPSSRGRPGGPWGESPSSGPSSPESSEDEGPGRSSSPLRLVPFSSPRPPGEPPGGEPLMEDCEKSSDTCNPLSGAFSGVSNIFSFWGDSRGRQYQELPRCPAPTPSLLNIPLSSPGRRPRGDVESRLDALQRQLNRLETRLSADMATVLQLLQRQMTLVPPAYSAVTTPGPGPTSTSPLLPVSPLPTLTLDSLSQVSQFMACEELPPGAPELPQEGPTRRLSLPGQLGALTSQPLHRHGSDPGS
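U2OS cells transduced with wild-type KCNH2 virus are loaded with FluxOr dye for 45 min, and thallium flux is measured in kinetic reads before and after stimulation buffer. Rate constants are normalized to DMSO controls.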
VDR inhibitor: Inhibitors of the vitamin D receptor (VDR): qHTS; Vitamin D3 receptor (Homo sapiens), P11473; VDR-SRC2-3 peptide fluorescence polarization, 2 h; Potency, µM, inactives show max response, negative = inhibition, actives largely listed as inhibitors; actives 0.93% (n = 400,000); further: potency means the concentration at half of the fitted maximal effect; on the % scale 0 is the no-effect control and ±100 the full control effect
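After 23 nl compound addition and a short centrifugation, plates sat for 2 hours at ambient temperature; polarization of fluorescence then indicated loss of VDR binding to peptide SRC2-3.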
PLK1 PBD inh: qHTS for Inhibitors of PLK1-PDB (polo-like kinase 1 - polo-box domain): Primary Screen; Serine/threonine-protein kinase PLK1 (Homo sapiens), P53350; Plk1 PBD binding of FITC phosphopeptide, fluorescence polarization; Potency, µM, inactives show max response, negative = inhibition, most hits filed as inhibitors; actives 2.8% (n = 360,000); AID 720504, 2013; further: potency means the concentration at half of the fitted maximal effect; series mostly up to about 57 µM; on the % scale 0 is the no-effect control and ±100 the full control effect; nearly all actives have a fitted effect of over 65% in size
KCNH2 3.1 block: qHTS for Inhibitors of KCHN2 3.1: Mutant qHTS. Potassium voltage-gated channel subfamily H member 2, brain isoform KCNH2 3.1 (human). U2OS KCNH2 3.1, thallium flux FluxOr; stronger effect = lower value. activity change, % (tested at about 1.8 µM). actives 0.95% (n = 340,000). AID 720553, 2013;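 active means maximum activity change below -70%; inconclusive means maximum activity change from -70% to -50%; inactive means maximum activity change above -50%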;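 further: thallium influx rate constant from kinetic fluorescence after stimulation buffer; on the % scale 0 is the no-effect control and ±100 the full control effect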
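Virally transduced U2OS (3.1 isoform, 4 h infection in dark at RT) → overnight 37 C → FluxOr + Red40 in HBSS/HEPES, 45 min → stimulation buffer, 2 min kinetic read → rate constant vs DMSO controls.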
CBFb-RUNX1 inh: qHTS Assay for Compounds Blocking the Interaction Between CBF-beta and RUNX1 for the Treatment of Acute Myeloid Leukemia; Runt-related transcription factor 1 (Homo sapiens) + Core-binding factor subunit beta …; AlphaScreen CBFb-His/RUNX1-biotin binding, biochemical; Potency, µM (series often up to 59.8 µM), without a hit: at the top dose activity, negative = inhibition, hits mostly inhibitors; 230,000 tested, under 10 active; further: % of control where 0% means no effect
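Compounds were screened at multiple concentrations against a preformed CBF-beta(His)/RUNX1(biotin) complex (30 nM of each) for 15 min at room temperature, followed by 90 min with nickel and streptavidin beads and AlphaScreen reading.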
USP1 UbRho: Inhibitors of USP1/UAF1: Hit Validation in Primary Assay; shares compounds with VDR inhibitor; Ub-Rhodamine cleavage, fluorescence kinetic read; Potency, µM (doses to about 56.8 µM), inactives show top-dose activity change, negative = inhibition, hits mostly inhibitors; actives 50% (n = 50)
VDR confirm: qHTS for Inhibitors of the vitamin D receptor (VDR): Hit Validation in Primary Screen; actives 89% (n = 840); AID 602199, 2012; Potency, µM, most hits filed as inhibitors; shares compounds with VDR inhibitor; VDR-coactivator inhibition assay, qHTS confirmation; further: potency means the concentration at half of the fitted maximal effect
VDR FP: qHTS for Inhibitors of the vitamin D receptor (VDR): Hit Validation using a Fluorescein Assay; actives 48% (n = 840); Potency, µM (highest dose often 57.1 µM), for inactives: top-dose activity change, negative = inhibition, most hits filed as inhibitors; shares compounds with VDR inhibitor; VDR-coactivator binding, fluorescein fluorescence polarization; further: potency means the concentration at half of the fitted maximal effect
VDR bla reporter: qHTS for Inhibitors of the vitamin D receptor (VDR): Hit Validation using a Beta-Lactamase Assay | VDR beta-lactamase reporter cells, FRET ratio; cells co-treated with VDR agonist LG190178 | shares compounds with VDR inhibitor | Potency, µM (doses to about 46.1 µM), inactives show at the highest dose activity change, negative = inhibition, most hits filed as inhibitors | actives 23% (n = 840); further: potency means the concentration at half of the fitted maximal effect; on the % scale 0 is the no-effect control and ±100 the full control effect
VDR cytotox: qHTS for Inhibitors of the vitamin D receptor (VDR): Hit Validation using a Cytotoxicity Assay; AID 602204, 2012; actives 18% (n = 840); Potency, µM (titrated, usually from 48.3 µM), for the others: at the top dose activity change, negative = cytotoxicity, actives largely listed as cytotoxic; cytotoxicity counter-screen, cell viability, qHTS; shares compounds with VDR inhibitor;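 further: potency means the concentration at half of the fitted maximal effect; plate controls were DMSO for no effect and high-concentration cycloheximide for full effect; nearly all actives have a fitted effect of over 75% in size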
* = called active by the depositor; ? = inconclusive; · = no result shown; [ ] = dose if it differs, or a comment. An excerpt weighted towards active compounds, which were near 3.8% of everything screened. Unless noted, the call rests on the fitted dose curve; in most records, active means well fitted curve in the direction sought with a large enough effect; inconclusive means small, poorly fitted or top-dose-only effect, or another doubt; inactive means no such curve, though single readings can be large; an effect the other way counts as inactive or inconclusive.

SMILES	MBNL1-CUG inh	hERG WT inh	VDR inhibitor	PLK1 PBD inh	KCNH2 3.1 block	CBFb-RUNX1 inh	VDR confirm	VDR FP	VDR bla reporter	VDR cytotox	others
CCS(=O)(=O)c1ncc(Cl)c(C(=O)Nc2ccc(S(=O)(=O)N3CCC(C)CC3)cc2)n1	87.6%	-5.5	14.1µM*	?	-24.3	·	5.32*	3.55µM*	8.2µM*	3.66µM*
COc1ccc(NC(=O)CCS(=O)(=O)c2nc(-c3cccs3)cc(C(F)(F)F)n2)cc1OC	·	·	44.7µM*	·	·	·	?	25.1µM*	3.8%	8.6%
C=CCOc1c(Br)cc(/C=C2/C(=O)ON=C2C)cc1OC	4.6%	4.7	44.7µM*	4.74µM*	-18.6	·	9.47*	?	-9.9%	11.0%
CCOC(=O)COc1ccccc1/C=C\[N+](=O)[O-]	-10.2%	2.7	11.2µM*	7.52µM*	-40.3	3.5%	3.36*	?	4.61µM*	8.2µM*
O=C1NN(c2ccc(F)c(Cl)c2)C(=O)/C1=C\c1cccc(OC(=O)c2cccs2)c1	1.8%	-4.3	22.4µM*	1.06µM*	-27.9	-7.2%	10.6*	?	-18.2%	-8.9%
CCN(c1ccccc1)c1nc(N)nc(C#N)n1	·	·	13.1%	·	·	·	·	·	·	·
CCN(CC)S(=O)(=O)c1cc(NC(=O)c2ccc3c(c2)NC(=O)C(C)S3)ccc1C (stereo unspecified)	·	-12.8	79.4µM*	8.44µM*	-7.7	·	21.2*	?	?	?
O=S(=O)(NCc1nc2cccnc2n1Cc1ccccc1Cl)c1ccc(F)c(Cl)c1	·	·	0.5%	·	·	·	·	·	·	·
COc1cc(/C=N/NC(=O)c2cc(-c3ccco3)nc3ccccc23)cc(OC)c1O	7.8%	-7.1	-1.2%	-25.7%	-12.3	-11.5%	·	·	·	·
CN1CCN(CCCN2c3ccccc3Sc3ccc(C(F)(F)F)cc32)CC1	33.7%	31.9	?	-5.0%	?	-23.2%	·	·	·	·	USP1 UbRho=?
CCCCCCSc1ccc(-c2nc3ccc(Cl)cn3c2NCCCC)cc1OC	·	-1.8	-20.5%	0.1%	3.7	·	·	·	·	·
CC#CCN1c2ccccc2[C@]23C[C@@H](C(=O)OC)N(S(=O)(=O)c4ccc(C#N)cc4)C2=NC(C(=O)OC)=C(C(=O)OC)[C@H]13	·	·	·	·	·	-8.9%[13.1 µM]	·	·	·	·
COc1ccc(CCNC(=O)CNC(=O)N2CC(=O)Nc3ccccc32)cc1	·	8.7	·	0.9%	3.0	·	·	·	·	·
NS(=O)(=O)c1ccc(N=C2C(=O)Nc3ccccc32)cc1	?	2.6	10.0%	2.0%	-2.9	-3.6%	·	·	·	·
CCn1nnc2cc(C(=O)Nc3cccc(Cl)c3)ccc21	·	·	25.3%	·	·	·	·	·	·	·
CCCCC(CC)C(=O)Nc1ccc(Nc2ccccc2)cc1 (stereo unspecified)	·	-8.8	-0.6%	-1.8%	-35.1	-5.1%	·	·	·	·
CCN(CC)c1ccc(N=Cc2ccc([N+](=O)[O-])o2)cc1	?	-3.1	?	-23.0%	2.8	?	7.94*	1.7%	3.2%	-7.7%
C#CCOc1ccc(/C=C2/C(=O)ON=C2C)cc1Cl	16.5%	2.6	44.7µM*	2.12µM*	9.0	·	5.97*	?	-3.1%	9.0%
CC(C)Cn1nnnc1S(=O)(=O)Cc1cccc(C#N)c1	·	·	7.9%	·	·	3.8%	·	·	·	·
O=C(CCS(=O)(=O)c1nc(-c2ccc3c(c2)OCO3)cc(C(F)(F)F)n1)Nc1ccc(F)c(Cl)c1	·	·	8.91µM*	·	·	·	7.08*	7.94µM*	23.1µM*	?
Cc1ccc(S(=O)(=O)N(C)C)cc1NC(=O)COC(=O)Cc1ccccc1F	·	0.1	11.2%	1.0%	9.8	·	·	·	·	·
C/C=C\C=C/C(=O)Nc1cccc(C2=NOC3(C2)C[C@@H](C(N)=O)N(C(=O)c2ccccc2)C3)c1 (stereo partly specified)	2.8%	·	·	·	·	8.4%	·	·	·	·
CCOc1cccc(C2CC(=O)Nc3cc4c(cc32)OCCO4)c1 (stereo unspecified)	·	·	-23.2%	·	·	·	·	·	·	·
COc1ccc(C(Nc2cc(C)ccn2)c2ccc3ccc(C)nc3c2O)cc1 (stereo unspecified)	9.8%	-23.6	?	15µM*	-1.5	-7.2%	6.31*	3.55µM*	2.2%	7.8%
CCN(CC)S(=O)(=O)c1ccc2c(c1)c(=O)c(C(=O)N1CCN(c3cc(C)ccc3C)CC1)cn2C	·	·	-12.0%	·	·	·	·	·	·	·
O=C(CSc1ncccc1C(=O)Oc1ccccc1Cl)Nc1ccccc1Cl	·	·	-10.8%	·	·	·	·	·	·	·
CSc1nnc(NC(=O)c2nc(S(=O)(=O)Cc3ccccc3)ncc2Cl)s1	10.1%	4.6	?	29.9µM*	6.1	·	10*	8.91µM*	5.17µM*	26.7µM*
COC(=O)CC1=NN(c2ccc(OC)cc2)C(=O)/C1=C\c1ccc(Cl)cc1	0.4%	2.6	39.8µM*	2.38µM*	-1.9	?	21.2*	?	-4.9%	-10.1%

Screens as filed in PubChem BioAssay.
